From the supplement of paper PMC10981050
Several values for one entry are separate records, joined by “and”; a condition that tells them apart may be missing. Equal entries are not always repeated.

Tests used:
Experiment in all cases: cell viability relative to vehicle control; higher = less cytotoxic
Details in all cases: 10 µM
K562 = test system: K562
Summary of the method: (§1)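 Four leukaemia lines, as CRISPR-edited mutant clones and isogenic wild-type clones, were tested against Selleck bioactive, kinase and epigenetic probe libraries after removal of identity-inconsistent compounds. Cells were exposed to a single 10 µM dose for 48 h, and CellTiter-Glo luminescence was then read. Viability was calculated relative to the on-plate vehicle control.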

MARIMO = test system: MARIMO
Summary of the method: as §1

MOLM14 = test system: MOLM14
Summary of the method: as §1

OCI-AML2 = test system: OCI-AML2
Summary of the method: as §1

Row | SMILES | cell viability (K562; SRSF2 genotype: SRSF2 P95H/wt) | cell viability (K562; SRSF2 genotype: SRSF2 wt/wt) | cell viability (MARIMO; SRSF2 genotype: SRSF2 P95H/wt) | cell viability (MARIMO; SRSF2 genotype: SRSF2 wt/wt) | cell viability (MOLM14; SRSF2 genotype: SRSF2 P95H/wt) | cell viability (MOLM14; SRSF2 genotype: SRSF2 wt/wt) | cell viability (OCI-AML2; SRSF2 genotype: P95H/wt) | cell viability (OCI-AML2; SRSF2 genotype: wt/wt)
1 | Cc1cc(S(=O)(=O)O)c2c(C)ccc(C(C)C)cc1-2 [Sodium gualenate] | 103% | 103% | 100% | 108% | 99% | 104% | 95.2% | 106%
2 | CC(C)(C)NC(=O)N[C@H](C(=O)N1C[C@H]2[C@@H]([C@H]1C(=O)NC(CC1CCC1)C(=O)C(N)=O)C2(C)C)C(C)(C)C (stereo not given in full) [Boceprevir] | 85.6% and 87.6% | 84.2% | 71.3% | 73.2% | 91.1% | 84.3% | 84% | 88.9%
3 | CC(=O)O[C@]1(C(C)=O)CC[C@H]2[C@@H]3C[C@H](C)C4=CC(=O)CC[C@]4(C)[C@H]3CC[C@@]21C [Medroxyprogesterone acetate] | 82.5% and 92.8% | 94.7% | 104% | 73% | 112% | 102% | 98.5% | 87.5%
4 | COc1ccccc1S(=O)(=O)Nc1ccc2c(c1)CN(C)C(=O)N2 | 81.5% and 75.9% | 76.5% | 48.9% | 46.6% | 33.4% | 34.5% | 27.1% | 40.2%
5 | c1cc(-c2cnn3cc(-c4ccc(N5CCNCC5)cc4)cnc23)c2cccnc2c1 | 0.29% and 0.31% | 0.27% | 0.3% | 0.3% | 0.26% | 0.32% | 0.24% | 0.25%
6 | C[C@@H]1COCCN1c1cc(C2(S(C)(=O)=O)CC2)nc(-c2cccc3[nH]ccc23)n1 | 8.63% and 11.6% | 8.6% | 20.2% | 18% | 22.2% | 7.72% | 16.2% | 18.7%
7 | Cc1nc(Nc2ncc(C(=O)Nc3cc(NC(=O)c4cccc(C(F)(F)F)c4)ccc3C)s2)cc(N2CCN(CCO)CC2)n1 | 11.4% and 16% | 20.1% | 50% | 63% | 12.2% | 13.8% | 55.5% | 57.3%
8 | COC(=O)C1(C)CCC2(C(=O)O)CCC3(C)C(=CCC4C5(C)CC(O)C(O)C(C)(CO)C5CCC43C)C2C1 (stereo not given) [Phytolaccagenin] | 108% | 113% | 111% | 103% | 111% | 111% | 105% | 98.5%
9 | CC[N+](CC)(CC)CCOc1cccc(OCC[N+](CC)(CC)CC)c1OCC[N+](CC)(CC)CC [Gallamine triethiodide (Flaxedil)] | 96% and 97.9% | 91.8% | 101% | 96.8% | 101% | 99.5% | 99% | 95.4%
10 | O=C(CCc1ccc(O)cc1)c1c(O)cc(O[C@@H]2O[C@H](CO)[C@@H](O)[C@H](O)[C@H]2O)cc1O [Trilobatin] | 96.2% and 98.8% | 96.8% | 99.7% | 105% | 89.2% | 98.9% | 92.6% | 106%
